# Reference: PubChem BioAssay AID651932 (Southern Research Specialized Biocontainment Screening …, 2012)
# Values without a mark were called inactive. How the calls were made is not given here.
# Test: RSV cytopathic effect inhibition in HEp-2, counter-screen for VEEV inhibitor project, HEp-2 cells, set 2 (AID 651932)
# Settings: series mostly up to 25 µM; inhibition: at the top concentration
row,Structure (SMILES),inhibition [%]
1,CCN1CCN(C)CC1=Nc1ccc([N+](=O)[O-])cc1C(=O)Nc1ccccc1,12.7
2,COc1ccc(NC(=O)c2cc([N+](=O)[O-])ccc2N=C2CN(C)CCN2C)cc1,3.17
3,CN1CCN(C)C(=Nc2ccc([N+](=O)[O-])cc2C(=O)Nc2ccccc2)C1,8.1
4,CCN1CCN(Cc2nc3ccc([N+](=O)[O-])cc3c(=O)n2-c2ccccc2F)CC1,11.3
